# Test results reported in PubChem BioAssay (NCI).
# About 83,000 compounds went through this panel and 20% of them were active in at least one assay; those are over-represented in the sample as a whole.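 A percent growth of 40 corresponds to 60% growth inhibition; 0 means no net growth; -100 means all cells died. Active threshold: below 10.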 A number with no mark means an inactive call. Activity calls are given as the source filed them.
# Tested on: LOX IMVI melanoma
# Test: NCI-60 one-dose screen, 48 h (100 = growth as untreated, 0 = no growth, -100 = all killed)
# Conditions: 10 µM unless noted
row,Compound,growth
1,COCCOC(=O)C1=C(C)NC(=S)NC1c1ccc2c(c1)OCO2 (centres undefined),101%
2,O=S(=O)(Nc1ccc(F)c(Cl)c1)c1ccc(-c2cnc(C3CC3)o2)cc1,42.8%
3,NCCN1CCN(c2nccc(-c3ccc4ccccc4c3)n2)CC1,-64.8% (active)
4,CCN(CC)Cc1cc(Nc2c3ccc(Cl)cc3nc3c(C)cccc23)ccc1O,-84.9% (active)
5,N#Cc1ccc(NC(=O)Nc2ccc(Cc3ccc(NC(=O)Nc4ccc(C#N)cc4)cc3)cc2)cc1,-67.6% (active)
6,CCCCNc1ccc2c3c1cccc3c(=O)n1c3ccccc3nc21,75.9%
7,O=C1O[C@H]([C@H](O)CO)C(O)=C1O,94.8%
8,CCC(=O)OCc1cccc(OC)c1,92.1%
9,Cc1ccc2cnc(N)c(C#Cc3cncc(C(=O)Nc4ccc(CN5CCN(C)CC5)c(C(F)(F)F)c4)c3)c2c1,-92.4% (active)
10,CC#Cc1nc2ccccc2c(=O)[nH]1,-60.1% (active)
11,COc1cc2c(cc1O)CCc1cc(O)cc(OC)c1-2,93.5%
12,CCCCCCCCCCCCS(=O)CC(C)O (centres undefined),111%
13,CCN(CC)CCCNc1cccc2c(SCc3ccccc3)ccnc12,24%
14,COc1ccc(/C=C2\N=C3Sc4cc(Cl)ccc4C(=O)N3C2=O)cc1,98.8%
15,O=C1C(Cl)=C(Cl)C(=O)c2c1nc1n2CCCC1,85.8%
16,CN1CCN(Cc2ccc(NC(=O)c3cncc(C#Cc4c(N)ncc5ccc(C#N)cc45)c3)cc2C(F)(F)F)CC1,-79.8% (active)
17,Nc1nc(SCc2ccccc2)c2ncn(C3CCCC3)c2n1,3.63% (active)
18,COc1cc(NC(N)=NCC(C)(C)COc2ccc(C(F)(F)F)cc2)cnc1C#N,67.1%
19,CCCCCCCCCCCCCCCC(=O)OCC1OC(n2cnc3c(=S)nc(N)[nH]c32)C(OC(=O)CCCCCCCCCCCCCCC)C1OC(=O)CCCCCCCCCCCCCCC (centres undefined),21.7%
20,O=[N+]([O-])c1cccc(-c2nc3sccn3c2-c2ccnc(NCCCNS(=O)(=O)c3ccc(Br)cc3)n2)c1,38.4%

row,Compound,growth
1,COc1ccc(-c2nc(Nc3cc(C)[nH]n3)c3ccccc3n2)cc1,13.7%
2,O=C1Nc2c(ccc(Cl)c2Cl)/C1=C/c1cc(Br)c(O)c(Br)c1,59.6%
3,Nc1nc2ccc(-c3nc4ccc5[nH]ncc5c4c4c3CCC4)cc2s1,19.6%
4,Cc1cc(Cl)ccc1Nc1nc(C(F)(F)F)ccc1C(=O)N/N=C/c1ccc(F)cc1,0.251% (active)
5,COc1ccc(C(=O)COc2ccc(/C=C3\Oc4ccc(Cl)cc4C3=O)cc2)cc1,92%
6,CC[C@@H](C)OC(=O)c1nn(C(C)=O)c2ccccc12,95.6%
7,CCN(CC)c1ccc(/C=C/C2=[N+](C)c3ccccc3C2(C)C)cc1,13.3%
8,CCCCCCCCCCCCCCCC[N+]1(CC)CCCC1,-64.1% (active)
9,COc1cc(OC)c(/C=C/c2cc[n+](C)c3ccccc23)c(OC)c1,-74.2% (active)
10,CC[C@H](Nc1nc(N)nc(C)c1C#N)c1nc2cccc(NCc3ccc(C(=O)NO)cc3)c2c(=O)n1-c1ccccc1,-52.6% (active)
11,O=C(CN1CCOCC1)Nc1ccc(Cn2nnc3c2C(=O)c2nnn(Cc4ccc(NC(=O)CN5CCOCC5)cc4)c2C3=O)cc1,-25.1% (active)
12,COc1ccc2[nH]c(=O)c(/C=C/C(=O)c3ccc(Nc4nccc(-c5ccc6ccccc6c5)n4)cc3)cc2c1,100%
13,OC(c1cccc(C(F)(F)F)c1)c1cnccc1NC1CCCCCC1 (centres undefined),-18.7% (active)
14,CNC(=O)c1cc(Oc2ccc3nc(NC(=O)Nc4ccc(CN5CCOCC5)c(C(F)(F)F)c4)sc3c2)ccn1,16.7%
15,O=c1c2cccc3c(Nc4ccccn4)ccc(c32)c2nc3ccccc3n12,69.6%
16,CC(C)[C@@H]1CC[C@]2(C(=O)NCCCCN=C(N)N)CC[C@]3(C)[C@H](CC[C@@H]4[C@@]5(C)CCC(=O)C(C)(C)[C@@H]5CC[C@]43C)[C@@H]12,69.9%
17,Cc1ccc2c(c1)n([O-])c1cc(Cl)ccc1[n+]2=O,129%
18,CC(C)(C)n1cc(-c2ccnc(NCCCNS(=O)(=O)c3cccc4ccccc34)c2)c(-c2cccc(O)c2)n1,-45.1% (active)
19,COc1ccc(-c2cc(=O)[nH]c3c(OC)c4ccccc4c(OC)c23)cc1,46.9%
